Screening results (PubChem)
Mtb hypoxia rep – Mtb hypoxia fluorescent reporter inhibition | M. tuberculosis hypoxia-regulated fluorescent reporter, fluorescence | fluorescence inhibition, % (no concentration beside the values) | hit rate 0.1% among 300,000; in the data active means fluorescence inhibition mostly above about 23%, no sharp cut-off; inactive means mostly below about 17%
Yp Topo-I inh – blocks Yersinia pestis topoisomerase I activity; hit rate 0.064% among 360,000; Y. pestis Topo-I cleavage product accumulation, plate reader; AID 504884; activity, % at 10 µM; in the data active means activity above about 50%, passing the limit was not always enough
Mtb BioA inh – blocks M. tuberculosis BioA enzyme activity. purified M. tuberculosis BioA enzyme, plate reader. inhibition, % at 9.99 µM. hit rate 0.096% among 360,000. AID 602481; in the data active means inhibition above about 40%
ugtP null kill – kills S. aureus RN4220 lacking UgtP | AID 1259309 | S. aureus RN4220 ugtP deletion, OD600 growth, 16 h | hit rate 0.54% among 330,000 | growth inhibition, % (test concentration not listed); in the data active means growth inhibition above about 68%
TcdB inh – TcdB glycohydrolase inhibition. TcdB glycohydrolase enzymatic assay, plate reader. inhibition, % at 9.99 µM. hit rate 0.24% among 350,000. P18177; in the data active means inhibition above about 10%
Target sequence (P18177 whole entry, looked up): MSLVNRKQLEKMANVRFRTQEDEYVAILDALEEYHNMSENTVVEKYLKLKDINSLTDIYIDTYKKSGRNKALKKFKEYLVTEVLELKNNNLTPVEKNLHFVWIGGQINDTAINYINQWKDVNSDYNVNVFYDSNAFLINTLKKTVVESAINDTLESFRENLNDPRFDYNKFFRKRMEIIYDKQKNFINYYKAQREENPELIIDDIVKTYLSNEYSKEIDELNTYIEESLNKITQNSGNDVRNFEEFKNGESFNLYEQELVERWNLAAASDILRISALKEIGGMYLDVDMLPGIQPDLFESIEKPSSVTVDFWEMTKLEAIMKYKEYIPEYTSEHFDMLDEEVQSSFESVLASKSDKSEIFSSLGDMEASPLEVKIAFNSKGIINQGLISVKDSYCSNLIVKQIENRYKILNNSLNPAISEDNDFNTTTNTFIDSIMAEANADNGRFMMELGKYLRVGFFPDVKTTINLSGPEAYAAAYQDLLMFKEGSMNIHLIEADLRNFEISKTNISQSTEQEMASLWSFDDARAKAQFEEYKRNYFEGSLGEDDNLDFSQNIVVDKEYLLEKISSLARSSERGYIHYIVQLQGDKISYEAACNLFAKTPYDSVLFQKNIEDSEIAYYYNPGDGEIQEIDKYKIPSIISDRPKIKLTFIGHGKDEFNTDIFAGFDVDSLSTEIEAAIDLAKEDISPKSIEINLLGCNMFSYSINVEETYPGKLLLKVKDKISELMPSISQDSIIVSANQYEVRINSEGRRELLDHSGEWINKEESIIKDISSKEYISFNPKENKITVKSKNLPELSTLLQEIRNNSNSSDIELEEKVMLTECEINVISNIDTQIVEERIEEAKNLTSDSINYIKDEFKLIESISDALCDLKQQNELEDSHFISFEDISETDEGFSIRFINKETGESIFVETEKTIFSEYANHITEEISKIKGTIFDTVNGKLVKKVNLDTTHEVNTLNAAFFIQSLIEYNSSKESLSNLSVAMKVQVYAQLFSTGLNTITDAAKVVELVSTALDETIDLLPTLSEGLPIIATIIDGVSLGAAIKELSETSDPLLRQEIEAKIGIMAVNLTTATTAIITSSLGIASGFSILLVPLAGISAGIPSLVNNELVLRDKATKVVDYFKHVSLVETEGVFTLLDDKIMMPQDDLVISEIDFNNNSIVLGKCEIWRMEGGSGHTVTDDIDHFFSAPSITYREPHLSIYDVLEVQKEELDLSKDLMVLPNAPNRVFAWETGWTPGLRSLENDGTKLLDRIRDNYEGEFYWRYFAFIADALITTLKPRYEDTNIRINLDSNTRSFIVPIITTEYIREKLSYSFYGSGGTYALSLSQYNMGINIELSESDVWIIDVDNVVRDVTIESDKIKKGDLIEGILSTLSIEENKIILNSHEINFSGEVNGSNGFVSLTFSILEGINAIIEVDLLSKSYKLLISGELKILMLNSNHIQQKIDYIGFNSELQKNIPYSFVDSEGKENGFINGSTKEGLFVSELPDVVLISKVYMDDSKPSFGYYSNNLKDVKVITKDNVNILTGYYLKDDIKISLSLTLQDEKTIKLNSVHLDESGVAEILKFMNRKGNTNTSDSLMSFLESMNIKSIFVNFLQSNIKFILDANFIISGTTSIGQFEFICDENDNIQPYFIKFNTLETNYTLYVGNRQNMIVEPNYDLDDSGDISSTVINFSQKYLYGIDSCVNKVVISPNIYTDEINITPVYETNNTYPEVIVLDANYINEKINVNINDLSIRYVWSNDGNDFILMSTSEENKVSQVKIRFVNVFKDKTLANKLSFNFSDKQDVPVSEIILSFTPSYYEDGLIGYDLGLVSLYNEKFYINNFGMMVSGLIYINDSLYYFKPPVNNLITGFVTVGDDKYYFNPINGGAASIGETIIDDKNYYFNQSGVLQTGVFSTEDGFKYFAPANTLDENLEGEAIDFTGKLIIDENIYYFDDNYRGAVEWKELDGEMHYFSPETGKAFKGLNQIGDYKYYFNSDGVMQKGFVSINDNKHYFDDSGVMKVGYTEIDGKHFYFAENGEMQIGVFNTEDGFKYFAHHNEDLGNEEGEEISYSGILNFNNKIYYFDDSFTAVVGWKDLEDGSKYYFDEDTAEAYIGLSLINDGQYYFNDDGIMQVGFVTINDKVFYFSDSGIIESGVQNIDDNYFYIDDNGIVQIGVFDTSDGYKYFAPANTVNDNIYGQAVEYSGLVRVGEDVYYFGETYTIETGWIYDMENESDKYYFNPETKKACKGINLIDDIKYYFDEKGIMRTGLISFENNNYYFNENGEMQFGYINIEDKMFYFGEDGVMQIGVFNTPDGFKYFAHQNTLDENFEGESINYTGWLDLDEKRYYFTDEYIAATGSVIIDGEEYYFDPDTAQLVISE
Sa RN4220 lethal – kills Staphylococcus aureus RN4220; inhibition, % (concentration not given with the values); hit rate 0.33% among 330,000; S. aureus RN4220 growth, OD600, 16 h; in the data active means inhibition above about 85%
A number is an active result; - = inactive; . = not tested or not shown; ! = a repeat was not active. Shown are actives, neighbours in structure and some others; about 0.75% of the full set was active somewhere.

SMILES | Mtb hypoxia rep | Yp Topo-I inh | Mtb BioA inh | ugtP null kill | TcdB inh | Sa RN4220 lethal
COC(=O)C1=C(c2ccc(S(C)(=O)=O)cc2)CC2CCC1N2C(=O)NCCO (centres undefined) | - | . | . | - | . | -
CCOC(=O)c1sc(N)c(C(N)=O)c1C | - | - | - | - | - | -
CC(C)(C)c1cnnn1-c1ccc(C(=O)CCl)cc1 | - | - | - | 98 | . | 96
COc1ccc(C(=O)Nc2ccc3c(c2)C(=O)N(C)[C@@H]2CC[C@H](CC(=O)NCC4CC4)O[C@@H]2CO3)cc1 | . | . | - | . | 15 | .
CC(=O)c1ccc(-c2ccc(C3C4C=CCC[C@@]4(C)C(=O)N3Cc3ccccc3)c(F)c2)cc1 (some centres undefined) | - | . | . | - | . | -
C=CCOC(=O)C1=CC(c2cn(C(C)=O)c3ccccc23)CC(OCc2ccc(CO)cc2)O1 (centres undefined) | - | . | . | - | . | -
Cc1ccc(C)c(-c2nnc(NC(=O)c3ccc([N+](=O)[O-])o3)o2)c1 | . | - | - | 90 | - | -
CN(C)S(=O)(=O)c1ccc(C(=O)Nc2nnc(-c3ccc4c(c3)CCCC4)o2)cc1 | - | - | - | 99 | - | 98
CCCC(CNC(CNC)C(C)CC)NCCc1cc(C(F)(F)F)cc(C(F)(F)F)c1 (centres undefined) | . | . | . | - | . | -
CC(C)C(=O)N1CCN(c2ccc(NC(=O)c3ccc([N+](=O)[O-])o3)cc2Cl)CC1 | . | - | . | - | - | -
CCOC(=O)NN=Cc1c(C)c(C(=O)c2ccc(F)cc2)n2ccccc12 | - | . | . | - | . | -
CC1COC(=O)C(CC(=O)OC(C)(C)C)CC=CCC(CC(=O)NC(CO)Cc2ccccc2)C(=O)N1 (centres undefined) | - | . | . | - | . | -
O=C1c2cc(Cl)ccc2-c2c(O)cc(Cl)cc21 | - | - | - | 100.0 | - | 99.8
O=C(Cn1cc(COc2ccc(Cl)c(Cl)c2)nn1)NS(=O)(=O)c1ccccc1OC(F)(F)F | . | - | - | . | 11 | .
CCOc1ccccc1N(CC(=O)NN=C(C)c1cccc(Br)c1)S(C)(=O)=O | - | . | . | - | . | -
Cc1cc(C(=O)Nc2ncc(C)s2)c2ccccc2n1 | - | - | . | - | 10 | -
FC(F)(F)c1cccc(NC(=S)NCC2COc3ccccc3O2)c1 (centres undefined) | - | - | - | 83 | . | -
CC(=O)Nc1cc(-c2ccc(F)cc2)[nH]n1 | - | - | . | - | 11 | -
COC(=O)C1CC1C(NC(=O)c1cnccn1)c1ccccc1 (centres undefined) | - | . | . | - | . | -
CC(=N/N=C1\NC(=O)C(C)S1)c1ccco1 (centres undefined) | - | . | . | - | . | -
CCCC(=O)Nc1ccc2c(c1)OC[C@H](C)N(CC1CCCC1)C[C@H](C)[C@@H](OC)CN(C)C2=O | . | . | - | . | 30 | .
Cc1ccccc1C(=O)NC(=S)Nc1ccc(Oc2ccc(Cl)cc2)cc1 | . | - | - | 86 | . | -
CCN(CC)c1ccc(/C=C2\C(=O)NC(=S)N(C)C2=O)o1 | 58 | - | - | - | - | -
CCCCCCCCCCn1c2c(c(=N)c3c1CCC3)CCC2 | - | - | - | 100 | . | 100
O=C(NN=Cc1ccco1)c1cc(-c2ccc(Br)s2)[nH]n1 | - | . | . | - | . | -
SMILES | Mtb hypoxia rep | Yp Topo-I inh | Mtb BioA inh | ugtP null kill | TcdB inh | Sa RN4220 lethal
COC(=O)c1c(NS(=O)(=O)c2ccc3ccccc3c2)sc2c1CCCC2 | - | - | - | - | . | 87.4
CC(C)NC(=S)NN=Cc1cc(Br)ccc1O | - | . | . | - | . | -
CCCNC(=O)N1C2CCC1C(C(=O)OC)=C(c1ccc(F)cc1F)C2 (centres undefined) | - | . | . | - | . | -
CCCCCC(=O)NN=Cc1ccco1 | - | . | . | - | . | -
CCOC(=O)C1CCN(C(=O)Nc2ccc3nccnc3c2)CC1 | . | - | - | - | . | -
CC(=NOC(=O)NC(C)C)c1sc(-c2ccccc2)nc1C | . | . | . | - | . | -
CN(C)c1ccc(Cl)c(NC(N)=S)c1 | . | - | - | . | 27 | .
COc1ccc(Cl)cc1NC(=O)COC(=O)C=Cc1c(C)nn(C2CCS(=O)(=O)C2)c1Cl (centres undefined) | - | . | . | - | . | -
CCC(=O)Nc1ccc2c(c1)OC[C@@H](C)N(C(=O)NC(C)C)C[C@H](C)[C@H](OC)CN(C)C2=O | . | . | - | . | 15 | .
CS(=O)(=O)N(CC(=O)Nc1ccc(S(=O)(=O)N2CCOCC2)cc1)c1ccccc1Br | - | - | - | - | 31.7 | -
COc1cccc2c1C(=N)c1c(O)c3c(c(O)c1C2=O)CC(O)(C(C)=O)CC3OC1CC(N)C(O)C(C)O1 (centres undefined) | . | 231 | . | . | . | .
CC(=NOC(=O)c1ccc(C)cc1)c1c(C)nc2cc(C)ccn12 | - | . | . | - | . | -
O=C1CC2c3c(cccc3CN1Cc1ccc(Cl)cc1)CC(O)C2O (centres undefined) | - | . | . | - | . | -
O=C(COc1ncnc2ccccc12)NCCc1ccc(F)cc1 | - | - | . | - | 13 | -
CC(C)CC(NC(=O)C(CC(C)C)NC(=O)OC(C)(C)C)C(=O)O (centres undefined) | . | - | - | - | . | -
CCn1cc(C(=O)O)c(=O)c2cc(F)c(N3CCN(C(=S)NC(=O)c4ccccc4F)CC3)cc21 | - | - | . | 99 | - | 99
O=c1c(C=NCCCn2ccnc2)c(-c2ccccc2)[nH]n1-c1nc2ccccc2s1 | - | - | . | - | . | -
O=C(C[C@@H]1C[C@H]2c3cc(NC(=O)Nc4ccccc4)ccc3O[C@H]2[C@H](CO)O1)NCc1ccccc1 | . | . | - | . | 12 | .
O=C(COC(=O)c1ccc2c(c1Cl)C(=O)c1ccccc1C2=O)NC1CC1 | - | - | . | - | - | 87
O=C(Nc1ccccc1C(=O)NN=Cc1ccco1)c1ccc(Cl)cc1 | - | . | . | - | . | -
Cc1cc(C)cc(NC(=O)c2ccc([N+](=O)[O-])o2)c1 | - | - | . | 94 | - | 93
O=C(O)c1nn(Cc2ncc(-c3cccc(Cl)c3)o2)c(=O)c2ccccc12 | - | 52 | - | - | - | -
COc1cccc(C2CN(c3ccc(F)cc3F)N=C2c2cccs2)c1OC (centres undefined) | - | - | - | 88.0 | . | -
COC(=O)c1c(NC(=O)c2ccc(C)c(S(=O)(=O)Nc3ccccc3C)c2)sc2c1CCCC2 | - | - | - | - | . | -
CC(=NNC(=O)c1ccc(Cn2cc(Br)cn2)o1)c1cccc(NC(=O)C(C)(C)C)c1 | - | . | . | - | . | -
SMILES | Mtb hypoxia rep | Yp Topo-I inh | Mtb BioA inh | ugtP null kill | TcdB inh | Sa RN4220 lethal
O=C(O)C1CCC(CN(Cc2cccc(Br)c2)C(=S)Nc2ccccc2F)CC1 (centres undefined) | - | - | - | - | 12 | -
N#C/C(=C(/O)COC(=O)c1ccccc1O)c1nc2ccccc2s1 | . | - | . | . | - | .
C=C(C)C(=O)Oc1ccc(N=Nc2ccc(C)cc2)ccc1=O | - | - | - | 100 | - | -
CCOC(=O)/C(C#N)=C1\Nc2ccccc2N=C1N(CC(C)C)CC(C)C | - | - | - | - | . | -
O=C1Cc2cc(S(=O)(=O)NCc3ccccc3Cl)cc3c2N1CCC3 | - | - | - | - | 11 | -
O=C(O)CC1c2ccc(C(F)(F)F)cc2S(=O)(=O)N1C1CCCCC1 (centres undefined) | - | . | . | - | . | -
COc1ccc(C2C=CCN(C(=O)c3ccccc3)CC(=O)N2Cc2ccc(F)cc2)cc1 (centres undefined) | - | . | . | - | . | -
